Compounds with a hit are over-represented: about 1.2% of the library has one in this group of screens.
RGS16-Gao HTS = RGS16-Galphao interaction regulator (human) | binding response (% of control), % at 10 µM | 0.38% of 220,000 active | bead-based flow cytometry RGS16-Galphao binding, fluorescence; actives lie on both sides;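 further: Galphao activated by GDP with aluminum fluoride before binding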
RGS4-Gao reg = human RGS4-Galphao interaction regulation; 0.33% of 220,000 active; binding response (% of control), % at 10 µM; Multiplexed bead flow cytometry, RGS4-Galphao binding; actives lie on both sides; in the data active means binding response below about 49% or above about 150%; inactive means in between;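 further: fluorescent Galphao activated with aluminum fluoride binding bead-coupled RGS4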
Target sequence (P09471 whole entry, looked up): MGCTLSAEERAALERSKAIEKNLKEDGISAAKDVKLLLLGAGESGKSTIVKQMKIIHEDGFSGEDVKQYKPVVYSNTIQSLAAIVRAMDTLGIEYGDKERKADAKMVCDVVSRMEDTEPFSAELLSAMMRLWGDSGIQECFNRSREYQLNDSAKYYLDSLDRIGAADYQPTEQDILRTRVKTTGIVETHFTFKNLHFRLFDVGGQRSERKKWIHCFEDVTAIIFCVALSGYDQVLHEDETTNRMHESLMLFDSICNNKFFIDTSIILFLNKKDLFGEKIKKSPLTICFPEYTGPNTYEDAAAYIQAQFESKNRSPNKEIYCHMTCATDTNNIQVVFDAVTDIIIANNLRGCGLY
RGS7-Gao reg = human RGS7-Galphao interaction regulation; P09471; Multiplexed bead flow cytometry, RGS7-Galphao binding; actives lie on both sides; binding response (% of control), % at 10 µM; 0.35% of 220,000 active; in the data active means binding response below about 49% or above about 150%; inconclusive means no clear call, values can overlap the other calls; inactive means in between;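 further: fluorescent Galphao held in activated GDP-AlF4 state binding bead-coupled RGS7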
Avidin fluor = avidin bead compound fluorescence profile | Avidin beads, compound fluorescence 488/530 nm, flow cytometry; stronger effect = higher value | 0.38% of 220,000 active | fluorescence (KMESF) at 10 µM | AID 1775; in the data active means fluorescence above about 47
GSH bead fluor = compound fluoresces at 488/530 nm on GSH beads; GSH beads flow cytometry, compound fluorescence 488/530 nm; stronger effect = higher value; fluorescence (KMESF) at 10 µM; 0.25% of 190,000 active; AID 1776; in the data active means fluorescence above about 89;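 further: glutathione beads carrying GST-tagged Bcl family fusion proteins plus one bare bead set; values are compound well signal with DMSO vehicle wells as background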
RGS8-Gao reg = human RGS8-Galphao interaction regulation. multiplexed bead flow cytometry, RGS8-Galphao binding; actives lie on both sides. response (percent of control binding), % at 10 µM. P09471. 0.34% of 220,000 active; in the data active means response below about 60% or above about 140%; inactive means in between;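 further: Galphao activated as the GDP aluminium fluoride complex binding bead-coupled RGS8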
RGS4-Gao HTS = RGS4-Galphao interaction regulator (human). shares compounds with RGS16-Gao HTS. multiplexed bead flow cytometry, RGS–Galpha-o binding. RGS4–Galpha-o binding response, % at 10 µM. 99% of 1,600 active;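 further: fluorescently labeled Galpha-o bound to GDP with aluminium fluoride binding biotinylated RGS beads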
Target sequence (P09471 whole entry, looked up): as above
Target sequence (P49798 whole entry, looked up): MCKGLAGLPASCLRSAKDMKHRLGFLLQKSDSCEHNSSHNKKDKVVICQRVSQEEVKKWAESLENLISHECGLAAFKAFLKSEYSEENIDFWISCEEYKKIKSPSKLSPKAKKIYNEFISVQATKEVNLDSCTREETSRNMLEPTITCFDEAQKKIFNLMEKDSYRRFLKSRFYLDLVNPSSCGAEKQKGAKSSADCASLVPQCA
Avidin counter = counter-screen: compounds disrupting biotin binding to avidin beads | 1,700 tested, under 10 active | inhibition, % at 10 µM | shares compounds with RGS16-Gao HTS | streptavidin beads, fluorescein-biotin binding, flow cytometry;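 active means inhibition above 50%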;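 further: median green fluorescence of gated singlet beads compared with DMSO control wells; 0% = DMSO wells and 100% = complete loss of bead fluorescence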
RGS8-Gao confirm = confirmation of regulators of human RGS8-Galphao interaction; shares compounds with RGS16-Gao HTS; bead-based flow cytometry RGS8-Galphao binding, fluorescence; actives lie on both sides; binding response (% of control), % at 10 µM; 3% of 1,700 active; in the data active means binding response below about 72% or above about 130%; inactive means in between;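 further: Galphao activated as GDP AlF4 complex before binding bead RGS8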
RGS7-Gao single = confirmation of regulators of human RGS7-Galphao interaction | shares compounds with RGS16-Gao HTS | bead-based flow cytometry RGS7-Galphao binding; actives lie on both sides | response (percent of control binding), % at 10 µM | 7.8% of 1,700 active | AID 1837; in the data active means response below about 75% or above about 130%; inactive means in between;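 further: fluorescent Galphao activated with GDP and aluminum fluoride binding bead-coupled RGS7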
RGS16-Gao conf = RGS16-Galphao interaction regulation, single point confirmation. shares compounds with RGS16-Gao HTS. bead-based flow cytometry, RGS16-Galphao binding; actives lie on both sides. response (% of control binding), % at 10 µM. 4% of 1,700 active. AID 1838; in the data active means response below about 74% or above about 130%; inactive means in between;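 further: Galphao activated as the GDP aluminium fluoride complex binding bead-coupled RGS16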
RGS4-Gao confirm = RGS4-Galphao interaction regulation, single point confirmation; 4% of 1,700 active; RGS4-Galphao binding, multiplexed bead flow cytometry; actives lie on both sides; AID 1840; shares compounds with RGS16-Gao HTS; binding response (% of control), % at 10 µM; in the data active means binding response below about 74% or above about 130%; inactive means in between
RGS19-Gao single = RGS19-Galphao interaction regulation, single point confirmation | shares compounds with RGS16-Gao HTS | bead-based flow cytometry RGS19-Galphao binding; actives lie on both sides | response (percent of control binding), % at 10 µM | 5% of 1,700 active | AID 1841; in the data active means response below about 50% or above about 160%; inactive means in between;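 further: 100% = no compound control and 0% = blank background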
* hit, by the source's call; ? = inconclusive; . = no result shown; [ ] = remark or other dose. Unless noted, how the calls were made is not given here.

SMILES	RGS16-Gao HTS	RGS4-Gao reg	RGS7-Gao reg	Avidin fluor	GSH bead fluor	RGS8-Gao reg	Avidin counter	RGS8-Gao confirm	RGS7-Gao single	RGS16-Gao conf	RGS4-Gao confirm	RGS19-Gao single	others
O=C(C[n+]1cccc(CNC(=O)c2ccc(OC(F)F)cc2)c1)Nc1ccc(F)cc1	21.3*	116.2	120.7	1	18	90.9	-0.3	104.9	106.1	104.8	107.2	118.2	RGS4-Gao HTS=116.2*
O=Cc1ccc(O)c(O)c1	82.6	84.3	82.2	7	19	88.2	.	.	.	.	.	.
O=C(O)CSc1ncnc2sc(-c3ccccc3)cc12	98.4	96.1	94.3	8	17	96.9	.	.	.	.	.	.
Cc1cc(C(=O)Nn2c(C)nc3ccccc3c2=O)ccc1[N+](=O)[O-]	95.2	95.4	101.2	12	12	98.7	.	.	.	.	.	.
CC1(C)CC(c2nc(-c3ccc([N+](=O)[O-])cc3)cs2)CCO1 (configuration not stated)	96.6	100.5	101.0	10	12	100.8	.	.	.	.	.	.
O=C(CN(Cc1ccco1)C(=O)Cn1nnc(-c2cccs2)n1)NCC1CCCO1 (configuration not stated)	106.9	102.1	100.0	12	12	101.4	.	.	.	.	.	.
Cc1ccc2cc(C)c(Sc3nnnn3-c3ccccc3)nc2c1	190.8*[activator]	112.1	105.5	17	4	119.4	-1.0	109.2	110.7	114.4	108.4	125.9	RGS4-Gao HTS=112.1*
CC(=O)NC(=S)Nc1ccc(NC(=O)COc2ccc(Cl)cc2Cl)cc1	100.0	150.3*[activator]	184.4*[activator]	78*	3	98.1	1.8	99.9	97.1	95.3	98.8	92.9
Cc1cccc(-n2nnnc2SCC(=O)Nc2cccc(S(N)(=O)=O)c2)c1	100.8	97.5	?	1	.	100.5	.	.	.	.	.	.
O=c1oc2ccccc2c(N2CCCC2)c1[N+](=O)[O-]	179.8*[activator]	157.4*[activator]	156.6*[activator]	21	15	160.7*[activator]	-0.9	92.5	83.6	87.5	88.9	74.6
C/C(=N/NC(=O)c1cc(-c2ccc(Br)s2)[nH]n1)c1ccco1	113.8	104.4	104.3	10	32	106.2	.	.	.	.	.	.
CN1C(=O)N(CN2CCCCC2)C2C1N(C)C(=O)N2CN1CCCCC1 (configuration not stated)	549.4	127.1	122.8	4	22	153.9*[activator]	.	.	.	.	.	.	RGS4-Gao HTS=127.1*
Cc1ccc(S(=O)(=O)Nc2ccccc2/C=N/c2nc3ccccc3n2C)cc1	102.0	100.2	.	5	9	102.3	0.4	98.3	99.6	98.6	95.1	104.9
CCOc1ccc(N(CC(=O)Nc2ccccc2)S(C)(=O)=O)cc1	-46.0*	80.4	85.1	7	8	81.4	-1.1	98.6	95.3	95.2	96.0	99.6	RGS4-Gao HTS=80.4*
O=c1c2ccccc2nnn1CSc1nc2ccccc2[nH]1	92.4	100.7	100.0	9	12	98.2	.	.	.	.	.	.
CNc1ncnc2sc(-c3ccccc3)cc12	13.5*	24.4*	11.2*	0	11	15.8*	1.8	104.3	102.9	104.4	101.6	98.5
CCOC(=O)c1c(C)nc(C)c2c(=O)oc3ccccc3c12	94.9	94.9	98.1	4	13	101.3	.	.	.	.	.	.
Cc1cc(-c2n[nH]c(=S)n2/N=C/c2cc([N+](=O)[O-])ccc2Cl)n[nH]1	-2.0*	83.4	79.0	7	7	66.2	0.1	96.6	123.1	96.0	103.0	92.0	RGS4-Gao HTS=83.4*
O=[N+]([O-])c1cccc(/C=N/n2c(COc3ccccc3)n[nH]c2=S)c1	271.6*[activator]	117.9	116.9	7	17	139.9	-1.5	92.8	87.5	85.0	88.9	75.4	RGS4-Gao HTS=117.9*
Fc1ccc(-c2cc(C(F)(F)C(F)F)[nH]n2)cc1	164.4	167.5*[activator]	?	79*	.	110.9	1.5	103.5	105.5	105.5	107.0	97.1
O=C(CSc1nnnn1C1CCCCC1)Nc1ccc(F)cc1	102.5	104.5	108.1	5	22	103.2	.	.	.	.	.	.
COc1ccc(CC(=O)N2CCCc3ccccc32)cc1OC	84.7	99.5	100.9	10	34	95.7	.	.	.	.	.	.
C/C(CC1CC2=C(CC1(C)C)C(C)(C)CCC2)=N\NC(N)=S (configuration not stated)	124.5	102.8	103.3	11	10	108.5	.	.	.	.	.	.
Cc1cccc(C(=O)NCC(=O)OCC(=O)N2CCc3ccccc32)c1	101.2	100.9	?	13	10	100.3	.	.	.	.	.	.
CSC1=NSC2=NC(=O)/C(=C/c3coc4ccccc4c3=O)C(=N)N12	200.2	149.7	173.8*[activator]	94*	13	92.2	.	.	.	.	.	.	RGS4-Gao HTS=149.7*
O=c1c2ccccc2nc(/C=C/c2ccc3c(c2)OCO3)n1CCCO	136.1	109.0	167.6*[activator]	107*	12	105.0	0.6	103.0	101.8	104.7	102.2	104.6	RGS4-Gao HTS=109.0*
COc1ccc(C(=O)c2c[nH]c(C(=O)NCc3ccco3)c2)cc1	1.2*	28.6*	20.4*	1	22	17.5*	-1.5	102.7	103.4	105.5	101.5	98.0
CCOc1ccc(Br)cc1-c1noc(-c2cccs2)n1	-8.5	21.3*	12.0*	-3	21	8.4*	0.0	98.6	96.8	96.4	96.8	100.0
CCCCOc1ccc(N=Cc2cccs2)cc1	43.9	92.2	97.2	1	6	80.4	.	.	.	.	.	.
NC(=O)N/N=C/c1c(Sc2nnnn2-c2ccccc2)nc2ccccn2c1=O	101.5	101.2	?	7	.	99.1	.	.	.	.	.	.

Screens (PubChem)
